# Screen size: about 13,000 compounds; about 3,200 (25%) showed an effect of 50% or more. The list shows a part of the results.
# Tested on: P. falciparum stage V gametocytes
# Set-up: BacTiter-Glo ATP luminescence viability of purified stage V gametocytes in 384-well plates, per cent inhibition versus DMSO
# Details: 48 h, 5 µM; inhibitor
row,Compound,% Inhibition [%]
1,COc1ccc(Nc2nccc(N3CCC(NC(=O)C(C)c4ccc(Cl)cc4)C3)n2)cc1 (centres unmarked) [TCMDC-133612],-10.01
2,CCN(CCCN1CCCCC1)c1nccc(Nc2ccc(Cl)cc2)n1 [TCMDC-137046],6.161
3,COc1ccccc1C(C)NCC(=O)Nc1cccc(C(=O)Nc2cccc(C(F)(F)F)c2)c1 (centres unmarked) [TCMDC-124871],31.1
4,Cc1ccc2c(Cl)c(C(=O)N3CCCc4ccccc43)sc2c1 [TCMDC-125658],1.703
5,COCCNCc1ncsc1-c1ccc2c(Nc3cc(O)c(Cl)cc3F)ccnc2c1 [TCMDC-138441],3.438
6,C=CCOc1cc(Cc2cnc(N)nc2N)cc(OC)c1OC [TCMDC-138042],-3.964
7,O=C(NCCc1ccccc1)c1cc(-c2cccnc2)cnc1NCC1CC1 [TCMDC-136700],4.382
8,Cc1cc(Nc2cccc(C#N)c2)nc(Nc2ccccc2C)n1 [TCMDC-133471],-8.734
9,O=C(NCCCCN1CCC(c2ccc3c(c2OCCO)CCCC3)CC1)c1ccc(-c2ccc(C(F)(F)F)cc2)cc1 [TCMDC-138714],98.87
10,Cc1cccc(CNc2nc(C)cc(N[C@@H](Cc3ccccc3)C(=O)NCCc3ccccc3)n2)c1 [TCMDC-134889],-24.79
11,Cc1cc(C)cc(OCC(O)CN(Cc2cc(Cl)cc(Cl)c2)C(=O)Nc2ccc([N+](=O)[O-])cc2)c1 (centres unmarked) [TCMDC-141478],-6.134
12,COc1ccc(C2CC(c3ccccc3)=NN2C(=O)c2ccc(Br)o2)cc1 (stereo not drawn) [TCMDC-123705],-10.79
13,CS(=O)(=O)c1ccc(CNCc2ccc(-c3ccc(-c4nc5cc(C(F)(F)F)ccc5[nH]4)s3)cc2)cc1.O=C(O)C(F)(F)F [TCMDC-132906],-5.935
14,Cc1cc(N[C@@H](Cc2ccccc2)C(=O)NCc2cccc(F)c2)nc(NCCc2cccnc2)n1 [TCMDC-134817],63.38
15,CCOC(=O)N1CCC(NC(=O)c2ccc(C(C)(C)C)cc2OC)CC1 [TCMDC-139314],15.99
16,COc1ccc2nc(C)cc(Nc3ccc(Oc4ccc5ccccc5c4)c(Cl)c3)c2c1 [TCMDC-124209],-14.35
17,Cc1cc(N)c2cc(NC(=O)/C=C/c3ccccc3)ccc2n1 [TCMDC-139337],92.06
18,CN1CCN(CCCNCc2ccc(Nc3nccc(Nc4ccc(Oc5ccccc5)cc4)n3)cc2)CC1 [TCMDC-138621],88.79
19,CC(=O)c1sc(Cc2nc3ccccc3s2)nc1C [TCMDC-125337],10.02
20,CC(CN1CCN(C)CC1)C(=O)Nc1cccc(-c2ccc(-c3nc4ccccc4[nH]3)cc2)c1 (stereo not drawn) [TCMDC-137147],83.04
21,CS(=O)(=O)CCNCc1nc(-c2ccc3ncnc(Nc4ccc(OCc5cccc(F)c5)c(Cl)c4)c3c2)cs1 [TCMDC-138499],-12.17
22,CC1(C)NC(N)=NC(=N)N1OCc1ccc2ccccc2c1CON1C(=N)N=C(N)NC1(C)C [TCMDC-131631],-34.98
23,CCCCN1CC[C@@H](CCC(O)c2cc(OCCC)nc3ccc(OC)cc23)[C@@H](CC)C1 (stereo partly drawn) [TCMDC-131499],36.19

row,Compound,% Inhibition [%]
1,COc1ccc2c(c1)[nH]c1c(/C=C/c3ccc([N+](=O)[O-])cc3)nccc12 [TCMDC-125486],8.204
2,CC1(C)N=C(N)N=C(N)C1c1ccc(Cl)c(Cl)c1 (stereo not drawn) [TCMDC-137491],-1.127
3,N#Cc1ccc2c(c1)CN(CCC1CCC(NC(=O)c3cc4cc(OC(F)(F)F)ccc4[nH]3)CC1)CC2 (centres unmarked) [TCMDC-139160],23.56
4,CC(C)NCc1ccc(-c2ccc(-c3nc4ccc(C(F)(F)F)cc4[nH]3)cc2)cc1 [TCMDC-132741],-41.38
5,COc1cc2nc(N3CCC(CNC(=O)c4cc(Br)c(Br)s4)CC3)nc(N)c2cc1OC.O=C(O)C(F)(F)F [TCMDC-138213],-9.659
6,CN1CCCC1CCNc1ncc2c(-c3ccc(NC(=O)Nc4cc(C(F)(F)F)ccc4F)cc3)nn(C)c2n1 (centres unmarked) [TCMDC-141584],59.4
7,Cc1ccc(C(=O)Nc2cc(S(=O)(=O)N3CCCC3)ccc2OCC(F)(F)F)cc1 [TCMDC-124325],-29.62
8,O=C(/C=C/c1ccc(Cl)c(Cl)c1)NCCCCCN1CCN(C(=O)Nc2ccc(OC(F)F)cc2)CC1 [TCMDC-135733],4.05
9,CCOC(=O)c1ccc(N2CCN(c3cc(C)ccc3C)CC2)c(NC(=O)Nc2ccc(Cl)c(Cl)c2)c1 [TCMDC-123849],0.9649
10,Clc1ccccc1CCNCC1CCN(CC2CCCCC2)CC1 [TCMDC-141344],100.3
11,CCCCCCCN1CCC(NC(=O)Nc2ccnc3ccc(OC)cc23)C(C(=O)OCC)C1.O=C(O)C(=O)O (centres unmarked) [TCMDC-139929],-3.335
12,COc1ccc(-c2cccc(NC(=O)c3cccc(Cl)c3)c2)cc1CN1CCC(O)CC1 [TCMDC-132618],87.3
13,Cc1cc2c3c(N)nc(N)nc3ccc2n1C [TCMDC-137957],115.7
14,CNC(=O)c1cnc(Nc2ccc(N3CCOCC3)cc2)nc1Nc1cccc(OC)c1 [TCMDC-141386],-63.88
15,FC(F)(F)c1ccc(N2CCCN(Cc3cccc(-c4ccccc4CNCc4ccc5c(c4)OCO5)c3)CC2)nc1 [TCMDC-140216],-3.324
16,COc1ccc2ncc(F)c(CCN3CC[C@@H](CNCc4nc5c(cc4C)SCC(=O)N5)C3)c2n1 [TCMDC-136056],97.91
17,CC(Cc1ccc(COc2ccc(CC(CO)NCCc3cccc(Cl)c3)cc2)cc1)NCCc1cccc(Cl)c1 (centres unmarked) [TCMDC-139844],116.5
18,Fc1cccc(COc2ccc(-n3ccc4c(NCCCn5ccnc5)ncnc43)cc2Cl)n1 [TCMDC-135092],-5.729
19,COc1ccccc1CCCN1C(=O)C(c2ccccc2)(c2ccccc2)N=C1N [TCMDC-136504],-6.463
20,CS(=O)(=O)CCNCc1cccc(-c2ccc3c(Nc4cc(O)c(Cl)cc4F)ccnc3c2)c1 [TCMDC-138435],-21.48
21,OCC(CO)(CO)NCc1ccc2c3c(cccc13)-c1ccccc1-2 [TCMDC-137877],-8.777
22,CN1CCCN(c2ccnc3cc4c(cc23)N(C(=O)c2ccccc2Cl)CC4)CC1 [TCMDC-140239],27.46
23,CC(C)(C)C1CCC(CC2=C(C(=O)O)c3ccccc3C2=O)CC1 (centres unmarked) [TCMDC-137496],8.625

row,Compound,% Inhibition [%]
1,Cc1cc(N[C@@H](Cc2ccccc2)C(=O)NCCCOC(C)C)nc(NCC2CCCCC2)n1 [TCMDC-134931],30.55
2,CN1CCN(c2ccnc3ccc(NC(=O)Nc4ccc(-c5ccncc5)c(C(F)(F)F)c4)cc23)CC1 [TCMDC-139260],40.16
3,CCCCOc1ccc(-n2c(Nc3ccccc3)nc3cc(S(N)(=O)=O)ccc32)cc1 [TCMDC-135489],-3.968
4,COc1cccc(C(=O)Nc2sc3c(c2C(N)=O)CCCC3)c1OC [TCMDC-123542],-31.1
5,CN1CCN(c2ccnc3ccc(NC(=O)Nc4ccc(-c5ccncc5)c5ccccc45)cc23)CC1 [TCMDC-139251],-4.793
6,O=C(/C=N/O)Nc1ccccc1[N+](=O)[O-] [TCMDC-123981],-3.715
7,CCN1CCN(CCCNc2c3ccc(Cl)cc3nc3ccc(OC)cc23)CC1 [TCMDC-137586],86.55
8,CC1(C)CCC(C)(C)c2c1ccc(C1CCN(CCCCNC(=O)c3ccc(-c4ccc(C#N)cc4)cc3)CC1)c2O [TCMDC-135505],91.89
9,COc1ccc2cc(C(=O)NC3CCC(CCN4CCc5cc(C#N)ccc5C4)CC3)[nH]c2c1 (centres unmarked) [TCMDC-139193],-26.16
10,Cc1cccc2[nH]c(-c3ccc(-c4ccc(NC(=O)C(=O)c5cccn5C)cc4)cc3)nc12 [TCMDC-136908],78.98
11,COc1cc(CCON2C(N)=NC(N)=NC2(C)C)cc(OC)c1OC [TCMDC-131368],-0.5645
12,CN1CC=C(c2c[nH]c3ccc(Oc4ccccc4)cc23)CC1 [TCMDC-138966],12.83
13,COc1cc(C2NCC3(CCOCC3)c3cc4c(cc32)OCCO4)cc(OC)c1OC (centres unmarked) [TCMDC-125743],-20.6
14,COc1ccc2nccc([C@@H](O)CN3CCC(NCCOc4ccccc4C#N)CC3)c2c1 [TCMDC-140712],9.495
15,Cc1ccc(NC(=O)NC2CCN(c3ccnc4ccccc34)CC2)cc1 [TCMDC-133588],13.19
16,O=C(NC1CCN(Cc2ccc3c(c2)OCCO3)CC1)c1ccc(-c2cccc(Cl)c2)s1 [TCMDC-134338],2.147
17,O=C(NCC1CCN(CC2CCCCC2)C1)c1cc(-c2cccc(C(F)(F)F)c2)cs1.O=C(O)C(F)(F)F (stereo not drawn) [TCMDC-134422],101.5
18,Cl.Oc1ccccc1Nc1nc(NCc2ccco2)c2ccccc2n1 [TCMDC-124544],-81.25
19,O=C(Cc1cccc(Cl)c1)N1CCc2cc3nccc(N4CCN5CCC[C@H]5C4)c3cc21 [TCMDC-140038],0.313
20,Cc1ccc(/C=C/C(=O)NC2CCC(N3CCC(c4ccccc4C)CC3)CC2)cc1F (centres unmarked) [TCMDC-133514],-74.34
21,C[C@H](CNc1ccnc(Nc2ccc3[nH]c(=O)[nH]c3c2)n1)c1ccccc1 [TCMDC-136804],-43.48
22,CCCCc1cc(NCc2ccncc2)nc(Nc2cccc(OC)c2)n1 [TCMDC-133999],-9.372

# — PMC4552634, “A New Set of Chemical Starting Points with Plasmodium falciparum Transmission-Blocking Potential for Antimalarial Drug Discovery” (PLoS ONE, 2015)
